One experiment relates to Klebsiella pneumoniae. The settings on record: Concentration 20 uM; ASSAY_TEST Inhibition of Bacterial Growth; detection method Absorption (OD600); MEDIA CAMHB; plate type 384well; NBS; CORNING #3640; time 18 hr.
In a further experiment the test system is Candida albicans. Conditions: 20 µM.
The next experiment deals with Cryptococcus neoformans. Conditions: Concentration 20 uM; ASSAY_TEST Inhibition of Fungal Growth; detection method Resazurin; Absorption (OD600-OD570); plate type 384well; NBS; CORNING #3640.

Results with a measured potency or affinity are listed apart. Square brackets hold non-standard residues; d marks the D form. Peptide text beside a SMILES is read from it. pGlu = O=C1CC[C@@H](C(=O)O)N1; Thz = O=C(O)[C@@H]1CSCN1

What is called Inhibition is the change of the read-out against control, counted positive when it falls.

Take `CC[C@H](C)C(=O)O[C@H]1C[C@@H](C)C=C2C=C[C@H](C)[C@H](CC[C@@H]3C[C@@H](O)CC(=O)O3)[C@H]21` [LOVASTATIN]: the Inhibition with Klebsiella pneumoniae was 12.43%; in the experiment with Candida albicans, 17.1%; in the experiment with Cryptococcus neoformans, -5.68%.
The like results for `Cc1ccccc1C(OCCN(C)C)c1ccccc1.Cl` (centres undefined) [ORPHENADRINE HYDROCHLORIDE] were, in that order, 11.73%, 1.54% and -6.53%.
As to `Cl.c1ccc2c(c1)CCCC2C1=NCCN1` (centres undefined) [TETRAHYDROZOLINE HYDROCHLORIDE], the Inhibition with Klebsiella pneumoniae was 14.26%; in the experiment on Candida albicans, 3.03%; with Cryptococcus neoformans, -3.23%.
As to `COC(=O)[C@H](c1ccccc1Cl)N1CCc2sccc2C1` [CLOPIDOGREL], the Inhibition with Klebsiella pneumoniae was 14.99%; with Candida albicans, 2.18%; in the experiment on Cryptococcus neoformans, -8.15%.
In the case of `CCC(=C(c1ccccc1)c1ccc(OCCN(C)C)cc1)c1ccccc1`, the Inhibition was 0.16% in the experiment on Klebsiella pneumoniae, 5.96% with Candida albicans and 1.89% with Cryptococcus neoformans.
In the case of `O=C1CCC(N2C(=O)c3ccccc3C2=O)C(=O)N1` (centres undefined) [THALIDOMIDE], the Inhibition is 3.28% in the experiment on Klebsiella pneumoniae, 3.62% with Candida albicans and -0.8% in the experiment on Cryptococcus neoformans.
Turning to `CCCCc1nc(Cl)c(CO)n1Cc1ccc(-c2ccccc2-c2nnn[n-]2)cc1.[K+]` [LOSARTAN POTASSIUM], the Inhibition was 7.23% in the experiment on Klebsiella pneumoniae, 5% in the experiment on Candida albicans and -3.04% in the experiment on Cryptococcus neoformans.
Consider `CCOC(=O)[C@H](CCc1ccccc1)N[C@@H](C)C(=O)N1Cc2ccccc2C[C@H]1C(=O)O.Cl` [QUINAPRIL HYDROCHLORIDE], for which the values for the Inhibition in the experiment with Klebsiella pneumoniae, in the experiment with Candida albicans and with Cryptococcus neoformans were 14.37%, 3.86% and -5.15%, respectively.
Turning to `O=[N+]([O-])c1cccc2cn[nH]c12` [7-NITROINDAZOLE], the values for the Inhibition in the experiment with Klebsiella pneumoniae, with Candida albicans and in the experiment on Cryptococcus neoformans were 13.1%, 3.19% and -0.25%, respectively.
As for `Cl.O=c1n(CCCN2CCN(c3cccc(Cl)c3)CC2)nc2ccccn12` [TRAZODONE HYDROCHLORIDE], the Inhibition in the experiment on Klebsiella pneumoniae is 4.82%; with Candida albicans, 3.08%; in the experiment on Cryptococcus neoformans, -5.73%.
`CN1CCN(C2=Nc3cc(F)ccc3Cc3ccccc32)CC1` [FLUPERLAPINE]: the Inhibition was 11.17% in the experiment with Klebsiella pneumoniae, 3.99% in the experiment with Candida albicans and -6.37% with Cryptococcus neoformans.
The like results for `CCCc1nc(C(C)(C)O)c(C(=O)OCc2oc(=O)oc2C)n1Cc1ccc(-c2ccccc2-c2nnn[nH]2)cc1` [OLMESARTAN MEDOXOMIL] were, in that order, 5.33%, 4.08% and -0.73%.
As for `CCOC(=O)C1=C(C)NC(C)=C(C(=O)OC)C1c1cccc(Cl)c1Cl` (centres undefined) [FELODIPINE], the Inhibition with Klebsiella pneumoniae is 7.48%; in the experiment with Candida albicans, 1.71%; with Cryptococcus neoformans it was -9.45%.
The like results for `N#Cc1ccc(C(c2ccc(C#N)cc2)n2cncn2)cc1` [LETROZOLE] were, in that order, 9.79%, 2.89% and -8.63%.
In the case of `CC(C)(C)NC(=O)[C@@H]1CN(Cc2cccnc2)CCN1C[C@@H](O)C[C@@H](Cc1ccccc1)C(=O)N[C@H]1c2ccccc2C[C@H]1O.O=S(=O)(O)O` [INDINAVIR SULFATE], the Inhibition with Klebsiella pneumoniae is 0.54%; in the experiment on Candida albicans it was 2.58%; with Cryptococcus neoformans, -4.45%.
As to `Nc1c2c(nc3c1CCC3)CCCC2` [IPIDACRINE], the Inhibition is 15% in the experiment on Klebsiella pneumoniae, 3.22% with Candida albicans and -0.69% with Cryptococcus neoformans.
On to `CCOc1cc(N)c(Cl)cc1C(=O)NCC1CN(Cc2ccc(F)cc2)CCO1.O=C(O)CC(O)(CC(=O)O)C(=O)O` (centres undefined) [MOSAPRIDE CITRATE], for which the Inhibition in the experiment on Klebsiella pneumoniae is 16.24%; in the experiment on Candida albicans, 1.57%; in the experiment with Cryptococcus neoformans, -5.5%.
For `NCC(=O)CCC(=O)O` [AMINOLEVULINIC ACID] the same measures were 13.51%, 0.21% and -6.69%.
For `CCOC(=O)N1CCC(=C2c3ccc(Cl)cc3CCc3cccnc32)CC1` [LORATADINE], the Inhibition with Klebsiella pneumoniae is 12.62%; with Candida albicans, 2.41%; with Cryptococcus neoformans it was -7.17%.
For the molecule `Cl.O=C(c1ccc(OCCN2CCCCC2)cc1)c1c(-c2ccc(O)cc2)sc2cc(O)ccc12` [RALOXIFENE HYDROCHLORIDE], the Inhibition is 7.01% in the experiment with Klebsiella pneumoniae, 0.43% in the experiment with Candida albicans and -13.3% in the experiment with Cryptococcus neoformans.
On to `CSc1ccc2c(c1)N(CCC1CCCCN1C)c1ccccc1S2.Cl` (centres undefined) [THIORIDAZINE HYDROCHLORIDE], for which the Inhibition with Klebsiella pneumoniae was 9.7%; with Candida albicans it was 4.12%; with Cryptococcus neoformans, 4.01%.
On to `Sc1ncnc2nc[nH]c12` [MERCAPTOPURINE ANHYDROUS], for which the Inhibition with Klebsiella pneumoniae is 7.84%; in the experiment with Candida albicans it was 11.2%; in the experiment with Cryptococcus neoformans, -0.87%.
With `CCCCCCCCCCC[C@@H](C[C@@H]1OC(=O)[C@H]1CCCCCC)OC(=O)[C@H](CC(C)C)NC=O` [ORLISTAT], the Inhibition in the experiment on Klebsiella pneumoniae was 7.06%; in the experiment on Candida albicans it was 1.01%; in the experiment on Cryptococcus neoformans it was -4.7%.
Take `CN1CCC(=C2c3ccccc3CCc3sccc32)CC1.O=C(O)/C=C\C(=O)O`: the Inhibition is 13.2% in the experiment on Klebsiella pneumoniae, 3.52% in the experiment with Candida albicans and -10.62% with Cryptococcus neoformans.
The like results for `CCN(CC)CCOc1ccc(C(=C(Cl)c2ccccc2)c2ccccc2)cc1.O=C(O)CC(O)(CC(=O)O)C(=O)O` [CLOMIPHENE CITRATE] were, in that order, 12.13%, 7.1% and -20.85%.
Regarding `CCCCC1=NC2(CCCC2)C(=O)N1Cc1ccc(-c2ccccc2-c2nnn[nH]2)cc1` [IRBESARTAN], the results for the Inhibition in the experiment with Klebsiella pneumoniae, in the experiment with Candida albicans and in the experiment with Cryptococcus neoformans were 7.4%, -0.2% and 0.28%, respectively.
The like results for `CCCCC(=O)N(Cc1ccc(-c2ccccc2-c2nnn[nH]2)cc1)[C@H](C(=O)O)C(C)C` were, in that order, 7.53%, 3.96% and -1.97%.
Regarding `O=C1CC[C@@H](C(=O)N2CSC[C@H]2C(=O)O)N1` [PIDOTIMOD] ([pGlu]-[Thz]-OH), the Inhibition in the experiment with Klebsiella pneumoniae is 9.73%; in the experiment with Candida albicans it was 0.05%; in the experiment on Cryptococcus neoformans, -3.45%.
